Test in all cases: DAPPL (digital affinity profiling via proximity ligation, sequencing); 10 mM Tris-HCl pH 7.5, 50 mM NaCl, 1 mM DTT, 4% glycerol, room temperature, 30 min; GST-TFs on glutathione beads, 16-mer random dsDNA library, 0.1% formaldehyde crosslink after washing; high values mean tight binding
What all share (settings): protein: recombinant; tags: N-terminal GST; dsDNA, one strand shown

In one experiment the target is T1, ELK1 (Homo sapiens, UniProt P19419 1-428).
T1 sequence: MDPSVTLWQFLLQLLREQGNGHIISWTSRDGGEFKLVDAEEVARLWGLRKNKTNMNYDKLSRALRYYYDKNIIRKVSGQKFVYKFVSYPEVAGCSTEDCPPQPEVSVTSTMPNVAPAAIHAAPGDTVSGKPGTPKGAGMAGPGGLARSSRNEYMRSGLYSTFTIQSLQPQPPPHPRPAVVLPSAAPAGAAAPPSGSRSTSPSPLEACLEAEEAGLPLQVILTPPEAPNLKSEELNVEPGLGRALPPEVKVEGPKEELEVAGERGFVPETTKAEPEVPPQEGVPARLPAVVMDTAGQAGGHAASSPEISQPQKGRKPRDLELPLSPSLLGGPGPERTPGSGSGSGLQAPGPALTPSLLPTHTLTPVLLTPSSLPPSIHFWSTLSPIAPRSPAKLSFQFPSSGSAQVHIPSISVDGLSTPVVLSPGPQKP
A digest of the protocol:
(§1)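 GST fusions of human transcription factors were expressed in yeast and captured with glutathione beads. Once given DNA barcodes and pooled alongside a tag-only sample, they were incubated for 30 min at room temperature with 200 nmole of a random double-stranded 16-mer DNA library in Tris/NaCl/DTT/glycerol buffer, then washed, crosslinked (0.1% formaldehyde), proximity-ligated, PCR-amplified and sequenced on an Illumina NextSeq500. The binding signal of each hexamer is its read frequency for a factor divided by its frequency for the tag-only sample.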

The target of the next experiment is T2, ERG (Homo sapiens, UniProt P11308 1-479).
T2 sequence: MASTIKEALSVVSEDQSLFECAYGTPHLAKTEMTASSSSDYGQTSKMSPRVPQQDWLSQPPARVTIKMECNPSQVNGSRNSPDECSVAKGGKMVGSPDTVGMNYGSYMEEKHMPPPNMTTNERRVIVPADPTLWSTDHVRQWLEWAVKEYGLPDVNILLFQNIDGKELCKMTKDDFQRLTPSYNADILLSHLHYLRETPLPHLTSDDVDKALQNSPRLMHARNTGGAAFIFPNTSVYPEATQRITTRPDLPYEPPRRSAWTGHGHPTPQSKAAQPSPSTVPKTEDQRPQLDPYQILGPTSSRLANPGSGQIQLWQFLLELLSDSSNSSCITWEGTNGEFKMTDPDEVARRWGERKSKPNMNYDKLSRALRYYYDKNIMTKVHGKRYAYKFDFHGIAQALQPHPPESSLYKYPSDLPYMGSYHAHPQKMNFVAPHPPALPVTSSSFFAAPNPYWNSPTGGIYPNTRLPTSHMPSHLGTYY
A digest of the protocol: as §1

The target of a further experiment is ELF1 (Homo sapiens, UniProt P32519 1-619). A digest of the protocol: as §1
Chain of ELF1 (P32519 whole entry): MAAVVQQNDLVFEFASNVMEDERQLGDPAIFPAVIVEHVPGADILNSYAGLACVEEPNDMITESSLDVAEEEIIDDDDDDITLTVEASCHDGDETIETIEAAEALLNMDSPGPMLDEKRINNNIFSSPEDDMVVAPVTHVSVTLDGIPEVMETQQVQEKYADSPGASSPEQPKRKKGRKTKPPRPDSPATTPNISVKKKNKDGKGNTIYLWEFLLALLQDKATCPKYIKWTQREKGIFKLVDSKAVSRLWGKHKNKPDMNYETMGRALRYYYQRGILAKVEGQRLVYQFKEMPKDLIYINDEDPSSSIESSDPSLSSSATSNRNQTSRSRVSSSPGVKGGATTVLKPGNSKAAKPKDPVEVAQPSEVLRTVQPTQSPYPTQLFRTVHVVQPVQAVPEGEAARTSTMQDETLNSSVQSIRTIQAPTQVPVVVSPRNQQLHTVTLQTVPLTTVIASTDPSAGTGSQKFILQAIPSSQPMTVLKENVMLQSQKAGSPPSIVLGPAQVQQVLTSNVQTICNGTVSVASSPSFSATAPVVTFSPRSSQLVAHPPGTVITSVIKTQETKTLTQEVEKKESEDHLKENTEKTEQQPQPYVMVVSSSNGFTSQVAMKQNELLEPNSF
The target of the next experiment is SPIB (Homo sapiens, UniProt Q01892 1-262). The method in brief:
as §1

In another experiment the target is ETV5 (Homo sapiens, UniProt P41161 1-510). A digest of the protocol:
as §1

The next experiment deals with T3, ELK4 (Homo sapiens, UniProt P28324-2 1-405).
T3 sequence: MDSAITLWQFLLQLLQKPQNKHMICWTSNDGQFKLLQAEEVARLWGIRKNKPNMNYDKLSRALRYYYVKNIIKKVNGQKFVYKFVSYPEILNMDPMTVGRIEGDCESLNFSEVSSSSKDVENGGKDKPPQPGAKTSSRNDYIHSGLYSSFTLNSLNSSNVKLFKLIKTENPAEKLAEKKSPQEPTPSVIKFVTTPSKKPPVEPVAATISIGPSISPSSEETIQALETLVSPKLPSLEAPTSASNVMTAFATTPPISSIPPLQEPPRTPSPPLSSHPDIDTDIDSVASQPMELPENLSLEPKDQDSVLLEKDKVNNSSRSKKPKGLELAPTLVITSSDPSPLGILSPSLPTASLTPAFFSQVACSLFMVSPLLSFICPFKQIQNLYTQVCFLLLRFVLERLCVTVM
The method in brief:
as §1

The target of a further experiment is ETV1 (Homo sapiens, UniProt P50549 1-477). The method in brief:
as §1

In the next experiment the target is T4, ERF (Homo sapiens, UniProt P50548 1-548).
T4 sequence: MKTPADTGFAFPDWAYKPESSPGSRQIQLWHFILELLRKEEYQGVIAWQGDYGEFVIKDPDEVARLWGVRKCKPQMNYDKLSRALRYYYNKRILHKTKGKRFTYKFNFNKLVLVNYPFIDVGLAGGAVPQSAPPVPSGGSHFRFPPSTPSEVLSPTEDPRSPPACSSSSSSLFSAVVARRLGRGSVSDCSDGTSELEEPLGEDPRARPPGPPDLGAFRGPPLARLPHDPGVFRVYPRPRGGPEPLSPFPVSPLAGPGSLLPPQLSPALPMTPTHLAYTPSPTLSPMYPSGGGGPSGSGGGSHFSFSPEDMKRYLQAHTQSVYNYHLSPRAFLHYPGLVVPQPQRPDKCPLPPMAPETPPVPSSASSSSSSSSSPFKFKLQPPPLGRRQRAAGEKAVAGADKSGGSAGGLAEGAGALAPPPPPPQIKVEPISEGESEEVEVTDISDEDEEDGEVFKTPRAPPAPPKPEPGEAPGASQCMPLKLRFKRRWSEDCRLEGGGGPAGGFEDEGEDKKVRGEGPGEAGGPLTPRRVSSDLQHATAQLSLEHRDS
The method in brief: as §1

The target of another experiment is T5, ETV3L (Homo sapiens, UniProt Q6ZN32 1-361).
T5 sequence: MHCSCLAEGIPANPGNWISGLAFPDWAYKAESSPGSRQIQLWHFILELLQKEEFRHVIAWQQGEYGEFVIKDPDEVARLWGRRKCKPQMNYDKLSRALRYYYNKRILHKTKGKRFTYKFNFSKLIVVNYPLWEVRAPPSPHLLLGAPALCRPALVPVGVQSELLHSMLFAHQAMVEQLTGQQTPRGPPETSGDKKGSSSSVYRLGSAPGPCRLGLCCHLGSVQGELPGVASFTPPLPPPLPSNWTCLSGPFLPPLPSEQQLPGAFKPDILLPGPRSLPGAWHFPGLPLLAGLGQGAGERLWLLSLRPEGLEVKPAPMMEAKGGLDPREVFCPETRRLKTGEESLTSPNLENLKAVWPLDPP
The method in brief:
as §1

The next experiment deals with T6, ETV7 (Homo sapiens, UniProt Q9Y603 1-341).
T6 sequence: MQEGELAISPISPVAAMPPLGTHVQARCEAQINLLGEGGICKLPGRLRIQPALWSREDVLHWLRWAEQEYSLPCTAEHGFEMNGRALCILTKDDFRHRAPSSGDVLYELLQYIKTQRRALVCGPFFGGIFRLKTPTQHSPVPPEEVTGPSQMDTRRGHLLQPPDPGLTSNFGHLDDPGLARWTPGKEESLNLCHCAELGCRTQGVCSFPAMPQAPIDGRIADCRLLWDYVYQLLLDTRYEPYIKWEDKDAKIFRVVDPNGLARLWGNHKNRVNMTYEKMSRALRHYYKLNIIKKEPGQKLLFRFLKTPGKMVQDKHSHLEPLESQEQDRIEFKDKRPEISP
A digest of the protocol:
as §1

Another experiment addresses T7, GABPA (Homo sapiens, UniProt Q06546 1-454).
T7 sequence: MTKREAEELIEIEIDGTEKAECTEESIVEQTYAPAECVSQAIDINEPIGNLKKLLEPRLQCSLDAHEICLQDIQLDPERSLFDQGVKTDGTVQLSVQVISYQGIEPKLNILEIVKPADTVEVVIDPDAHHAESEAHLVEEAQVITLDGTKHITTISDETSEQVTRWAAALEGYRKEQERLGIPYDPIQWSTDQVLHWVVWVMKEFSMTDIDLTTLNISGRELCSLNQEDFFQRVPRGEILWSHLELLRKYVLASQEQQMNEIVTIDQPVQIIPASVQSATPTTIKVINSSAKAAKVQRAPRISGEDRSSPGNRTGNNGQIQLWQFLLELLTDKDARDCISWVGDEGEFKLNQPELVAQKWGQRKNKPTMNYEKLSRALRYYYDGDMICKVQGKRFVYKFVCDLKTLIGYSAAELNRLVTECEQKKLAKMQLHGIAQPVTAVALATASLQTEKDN
The method in brief: as §1

A further experiment concerns the target T8, ETV2 (Homo sapiens, UniProt O00321 1-342).
T8 sequence: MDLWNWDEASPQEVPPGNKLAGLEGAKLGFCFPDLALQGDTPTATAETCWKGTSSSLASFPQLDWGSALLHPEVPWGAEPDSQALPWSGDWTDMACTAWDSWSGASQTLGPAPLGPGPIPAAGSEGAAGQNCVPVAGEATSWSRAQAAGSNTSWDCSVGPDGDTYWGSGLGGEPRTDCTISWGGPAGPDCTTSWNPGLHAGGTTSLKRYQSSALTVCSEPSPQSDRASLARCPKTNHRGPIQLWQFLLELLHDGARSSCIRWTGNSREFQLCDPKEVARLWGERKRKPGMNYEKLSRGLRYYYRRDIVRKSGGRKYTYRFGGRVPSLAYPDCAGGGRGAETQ
The method in brief:
as §1

A further experiment concerns the target T9, ELF3 (Homo sapiens, UniProt P78545 1-371).
T9 sequence: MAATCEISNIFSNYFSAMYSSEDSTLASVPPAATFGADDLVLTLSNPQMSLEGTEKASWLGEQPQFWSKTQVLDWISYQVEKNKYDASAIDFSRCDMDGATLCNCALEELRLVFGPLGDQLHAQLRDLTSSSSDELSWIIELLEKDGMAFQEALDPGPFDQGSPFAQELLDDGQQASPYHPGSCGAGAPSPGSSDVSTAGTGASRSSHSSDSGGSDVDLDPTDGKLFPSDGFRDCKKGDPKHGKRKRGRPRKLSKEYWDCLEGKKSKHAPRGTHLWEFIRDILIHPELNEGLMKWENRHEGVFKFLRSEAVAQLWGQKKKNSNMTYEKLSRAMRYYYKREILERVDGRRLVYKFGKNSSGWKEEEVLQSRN
The method in brief:
as §1

For a further experiment, the target named is T10, ETS2 (Homo sapiens, UniProt P15036 1-469).
T10 sequence: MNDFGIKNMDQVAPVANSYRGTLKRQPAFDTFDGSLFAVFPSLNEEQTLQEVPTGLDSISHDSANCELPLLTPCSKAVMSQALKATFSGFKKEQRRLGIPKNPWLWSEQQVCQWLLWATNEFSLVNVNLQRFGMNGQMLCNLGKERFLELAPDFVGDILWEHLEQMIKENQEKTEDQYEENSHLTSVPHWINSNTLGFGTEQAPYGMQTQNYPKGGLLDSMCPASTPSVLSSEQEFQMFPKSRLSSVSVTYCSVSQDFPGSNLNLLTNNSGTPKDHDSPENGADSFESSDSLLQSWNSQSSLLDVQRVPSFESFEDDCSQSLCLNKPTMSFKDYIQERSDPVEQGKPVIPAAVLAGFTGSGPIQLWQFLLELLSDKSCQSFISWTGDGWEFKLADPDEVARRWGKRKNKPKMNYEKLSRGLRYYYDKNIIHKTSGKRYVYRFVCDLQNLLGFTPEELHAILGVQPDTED
A digest of the protocol: as §1

In the next experiment the target is T11, SPDEF (Homo sapiens, UniProt O95238 1-335).
T11 sequence: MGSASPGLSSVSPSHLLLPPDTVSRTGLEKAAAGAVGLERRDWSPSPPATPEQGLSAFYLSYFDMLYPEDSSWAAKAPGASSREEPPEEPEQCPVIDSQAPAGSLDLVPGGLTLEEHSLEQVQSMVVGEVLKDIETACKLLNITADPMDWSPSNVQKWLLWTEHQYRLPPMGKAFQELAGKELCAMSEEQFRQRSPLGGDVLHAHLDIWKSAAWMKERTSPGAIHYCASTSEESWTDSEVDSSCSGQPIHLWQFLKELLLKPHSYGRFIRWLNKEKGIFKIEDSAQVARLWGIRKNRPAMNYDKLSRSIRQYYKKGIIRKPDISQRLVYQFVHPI
The method in brief: as §1

For another experiment, the target named is T12, ETV3 (Homo sapiens, UniProt P41162-2 1-143).
T12 sequence: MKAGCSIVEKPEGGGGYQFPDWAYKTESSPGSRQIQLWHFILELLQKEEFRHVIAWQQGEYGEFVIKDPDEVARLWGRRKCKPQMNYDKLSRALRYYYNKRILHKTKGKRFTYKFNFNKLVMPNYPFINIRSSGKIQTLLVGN
A digest of the protocol:
as §1

For another experiment, the target named is ETV6 (Homo sapiens, UniProt P41212 1-452). The method in brief:
as §1

Chain of ETV1 (P50549 whole entry): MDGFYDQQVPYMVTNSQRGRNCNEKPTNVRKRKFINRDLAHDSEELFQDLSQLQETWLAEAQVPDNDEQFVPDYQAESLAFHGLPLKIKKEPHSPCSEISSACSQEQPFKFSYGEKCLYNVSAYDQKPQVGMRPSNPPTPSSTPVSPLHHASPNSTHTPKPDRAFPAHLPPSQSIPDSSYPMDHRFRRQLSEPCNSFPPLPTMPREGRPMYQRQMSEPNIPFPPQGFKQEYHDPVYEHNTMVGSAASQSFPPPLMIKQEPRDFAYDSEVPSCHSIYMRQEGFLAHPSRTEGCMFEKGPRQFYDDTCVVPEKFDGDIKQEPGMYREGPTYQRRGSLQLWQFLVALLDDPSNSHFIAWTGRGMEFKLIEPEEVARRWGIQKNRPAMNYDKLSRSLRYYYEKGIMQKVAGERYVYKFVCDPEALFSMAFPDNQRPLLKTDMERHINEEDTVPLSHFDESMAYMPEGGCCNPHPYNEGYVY
Chain of SPIB (Q01892 whole entry): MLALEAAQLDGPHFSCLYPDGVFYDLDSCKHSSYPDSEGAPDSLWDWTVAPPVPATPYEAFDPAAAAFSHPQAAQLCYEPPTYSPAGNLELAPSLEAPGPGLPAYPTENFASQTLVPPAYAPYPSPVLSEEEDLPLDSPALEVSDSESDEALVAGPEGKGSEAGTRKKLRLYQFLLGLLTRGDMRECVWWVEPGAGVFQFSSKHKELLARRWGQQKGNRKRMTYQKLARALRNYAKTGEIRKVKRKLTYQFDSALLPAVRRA
Chain of ETV5 (P41161 whole entry): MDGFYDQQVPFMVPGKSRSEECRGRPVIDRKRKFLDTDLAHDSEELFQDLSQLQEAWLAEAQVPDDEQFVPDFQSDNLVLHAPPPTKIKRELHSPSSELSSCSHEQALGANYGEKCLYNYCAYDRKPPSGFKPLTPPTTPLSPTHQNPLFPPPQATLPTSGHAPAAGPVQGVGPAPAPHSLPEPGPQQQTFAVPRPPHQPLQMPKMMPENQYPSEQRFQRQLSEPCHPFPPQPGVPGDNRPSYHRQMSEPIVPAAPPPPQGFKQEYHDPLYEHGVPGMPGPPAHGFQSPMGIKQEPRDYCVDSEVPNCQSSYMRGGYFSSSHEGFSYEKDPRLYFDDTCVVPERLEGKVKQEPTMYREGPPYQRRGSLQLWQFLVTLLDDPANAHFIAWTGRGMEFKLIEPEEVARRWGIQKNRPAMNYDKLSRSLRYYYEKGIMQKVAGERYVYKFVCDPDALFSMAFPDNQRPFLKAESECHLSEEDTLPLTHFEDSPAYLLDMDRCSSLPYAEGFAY
Chain of ETV6 (P41212 whole entry): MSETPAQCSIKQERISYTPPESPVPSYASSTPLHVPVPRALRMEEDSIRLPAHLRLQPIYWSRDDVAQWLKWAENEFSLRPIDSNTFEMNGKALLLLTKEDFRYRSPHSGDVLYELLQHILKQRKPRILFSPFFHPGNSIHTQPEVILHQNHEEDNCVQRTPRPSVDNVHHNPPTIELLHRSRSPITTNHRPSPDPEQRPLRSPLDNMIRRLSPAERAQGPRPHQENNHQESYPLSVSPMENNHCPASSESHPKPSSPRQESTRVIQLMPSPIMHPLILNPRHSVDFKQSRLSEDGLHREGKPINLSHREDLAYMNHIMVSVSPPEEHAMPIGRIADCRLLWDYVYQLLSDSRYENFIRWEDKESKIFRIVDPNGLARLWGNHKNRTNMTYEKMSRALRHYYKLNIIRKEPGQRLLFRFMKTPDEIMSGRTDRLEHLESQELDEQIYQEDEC

For GGTGGT, the binding signal with ELK1 was 1.03 fold enrichment (6-mer frequency, TF over GST control); with ERG it was 1.12 fold enrichment (6-mer frequency, TF over GST control); in the experiment with ELF1, 1.01 fold enrichment (6-mer frequency, TF over GST control); with SPIB it was 1.02 fold enrichment (6-mer frequency, TF over GST control); with ETV5, 1.04 fold enrichment (6-mer frequency, TF over GST control); in the experiment with ELK4, 1.08 fold enrichment (6-mer frequency, TF over GST control). Moreover, the binding signal in the experiment with ETV1 was 1 fold enrichment (6-mer frequency, TF over GST control); with ERF, 1.07 fold enrichment (6-mer frequency, TF over GST control); with ETV3L, 1.05 fold enrichment (6-mer frequency, TF over GST control); with ETV7, 1 fold enrichment (6-mer frequency, TF over GST control).
As to CGTTTG, the binding signal with ELK1 is 1.03 fold enrichment (6-mer frequency, TF over GST control); with GABPA, 1.03 fold enrichment (6-mer frequency, TF over GST control); with SPIB, 1.06 fold enrichment (6-mer frequency, TF over GST control); with ETV5, 1.01 fold enrichment (6-mer frequency, TF over GST control); with ELK4, 1.07 fold enrichment (6-mer frequency, TF over GST control); with ETV2, 1.16 fold enrichment (6-mer frequency, TF over GST control). Also, the binding signal with ELF3 is 1.02 fold enrichment (6-mer frequency, TF over GST control); with ETV1, 1.06 fold enrichment (6-mer frequency, TF over GST control); with ETV3L, 1 fold enrichment (6-mer frequency, TF over GST control); with ETS2 it was 1.06 fold enrichment (6-mer frequency, TF over GST control); with SPDEF, 1.01 fold enrichment (6-mer frequency, TF over GST control); in the experiment with ETV7 it was 1.21 fold enrichment (6-mer frequency, TF over GST control). In addition, the binding signal was 1.08 fold enrichment (6-mer frequency, TF over GST control) with ETV3 and 1.01 fold enrichment (6-mer frequency, TF over GST control) with ETV6.

The record behind these values is publication PMC7862700, “An all-to-all approach to the identification of sequence-specific readers for epigenetic DNA modifications on cytosine”.
